Hits are enriched below; roughly 2.1% of the tested compounds scored in any of these assays.
EWS-Fli inh: blocks EWS/Fli oncoprotein-driven transcription; A673 NR0B1-luciferase reporter, viability-normalised; inhibition, % at 12.6 µM; 350,000 tested, 0.67% active; AID 651661;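 active means mean inhibition of at least 50% after viability correction, with every replicate also passing that limit; inconclusive means mean reaches 50% but only one of two replicates passes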;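 further: firefly luciferase signal divided by Alamar Blue viability fluorescence both relative to DMSO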
KKLEB tox: reduces viability of KKLEB cystic fibrosis airway cells; KKLEB CF airway cells viability, ATPlite luminescence, overnight; hits give low values; cells stimulated with P. aeruginosa culture filtrate; activity change (cytotoxicity), % at 5 µM; 360,000 tested, 0.36% active; AID 602141;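 active means corrected activity change at or below -50% at 5 µM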
CF NFkB inh: inhibitors of cystic fibrosis induced NF-kB; KKLEB NF-kB-GFP reporter, PAF-induced, GFP fluorescence overnight; inhibition, % at 5 µM; 360,000 tested, 0.86% active;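 active means at least 50% inhibition at 5 µM, scaled per plate between neutral and stimulator controls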;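 further: PAF is a Pseudomonas aeruginosa culture filtrate used as stimulus; plate controls were PAF-stimulated DMSO wells for no effect and unstimulated DMSO wells for full effect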
PAX8 reporter: inhibitors of PAX8 transcriptional activity in RMG-I cells; 360,000 tested, 1.2% active; RMG-I TPO-luciferase reporter, SteadyGlo, 24 h; inhibition, % at 12.6 µM; AID 652154;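 active means mean replicate inhibition at least 60% with every replicate also reaching 60%; inconclusive means only one of the two criteria is met; inactive means mean below 60% and not all replicates reaching 60%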;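 further: luciferase light reporting Pax8 driven TPO promoter activity; plate controls were median of neutral control wells for no effect and mitoxantrone controls for full effect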
HIF-2a inh: blocks HIF-2a reporter activity; 786-0 RCC cells HIF-2a reporter, luciferase luminescence, overnight; AID 624352; 360,000 tested, 0.72% active; inhibition, % at 18.8 µM;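 active means inhibition of the luminescence signal of 40% or more relative to plate controls, in a single-dose primary screen at 18.75 µM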
The depositor's hits bear a star; ? = inconclusive; nt = no result given.

SMILES	EWS-Fli inh	KKLEB tox	CF NFkB inh	PAX8 reporter	HIF-2a inh
Fc1ccc(-c2nnc(-c3ccc(Cl)cc3Cl)o2)cc1	39	-55*	-52	-59	-118
COC(=O)[C@]12CCCCC=C1N(Cc1ccc(Cl)cc1Cl)C(=O)[C@H](CC(=O)N1CCN(C(=O)c3ccco3)CC1)C2	-8	nt	nt	109*	-8
C/C=C/c1ccc([C@H]2[C@H](CO)N(C(=O)c3cnccn3)C23CN(C(=O)CC)C3)cc1	-1	nt	nt	nt	nt
COc1ccc(S(=O)(=O)N(C)C[C@H]2Oc3cc(C#CC4CCCC4)ccc3S(=O)(=O)N([C@@H](C)CO)C[C@H]2C)cc1	17	nt	nt	-2	nt
CC(=O)Nc1ccc2c(c1)C(=O)N(C)[C@H]1CC[C@H](CC(=O)Nc3ccccc3Cl)O[C@@H]1CO2	0	nt	nt	-1	nt
C[C@@H]1CN([C@H](C)CO)C(=O)Cc2cc(NC(=O)NC3CCCCC3)ccc2O[C@@H]1CN(C)Cc1ccc(C(=O)Nc2ccccc2N)cc1	-14	nt	nt	16	nt
Oc1ccc(N=Nc2cccc(Cl)c2)cc1C=Nc1ccc(N2CCOCC2)cc1	-19	-10	68*	28	-11
CCNC(=O)C[C@H]1C=C[C@H](NC(=O)NC2CCCCC2)[C@H](CO)O1	-2	nt	nt	-6	nt
CS(=O)(=O)Nc1ccc2c(c1)[C@@H]1C[C@@H](CC(=O)NCc3ccc(-c4ccccc4)cc3)O[C@@H](CO)[C@@H]1O2	57*	nt	nt	82*	nt
Cc1noc(C)c1S(=O)(=O)N(C)C[C@@H]1OCCCC[C@H](C)Oc2ccc(NS(C)(=O)=O)cc2C(=O)N([C@@H](C)CO)C[C@H]1C	-15	nt	nt	nt	nt
C[C@H]1CCCCO[C@H](CN(C)C(=O)C2CCCCC2)[C@@H](C)CN([C@@H](C)CO)C(=O)c2cc(NC(=O)Nc3ccc(F)cc3)ccc2O1	9	nt	nt	85*	nt
O=C1C(Cl)=C(N2CCC(C(=O)O)CC2)C(=O)c2ccccc21	nt	1	14	nt	-7
CCOCCOC(=O)c1[nH]c2c(c1C)C(=O)CC(c1ccccc1)C2 (stereo unspecified)	?	-15	36	82*	-16
Cc1ccc(S(=O)(=O)N(C)C[C@H]2OCCCC[C@@H](C)Oc3ccc(NC(=O)Nc4ccc(C(F)(F)F)cc4)cc3C(=O)N([C@H](C)CO)C[C@@H]2C)cc1	29	nt	nt	53	nt
Cc1ccnc(NCc2cc(Cl)cc(Cl)c2O)c1	-2	5	-3	-5	-5
CCOc1cc(/C=C/c2cccc[n+]2C)ccc1OCC(=O)Nc1ccc(C)cc1	-4	11	-9	74*	10
Cc1noc(C)c1NC(=O)N(C)C[C@@H]1Oc2ccc(NC(=O)Nc3ccc(F)cc3)cc2CC(=O)N([C@H](C)CO)C[C@@H]1C	-4	nt	nt	5	nt
Cc1ccc(-c2c[n+]3c(n2-c2ccccc2)CCC3)cc1	13	-15	-11	31	8
CSC(=S)NN=C(C)c1cccc(C)n1	13	-10	76*	76*	-15
COC(=O)[C@@]1(CCS(=O)(=O)c2ccccc2)COC(c2ccc(OCCCO)cc2)=N1	80*	nt	nt	10	nt
C[C@@H]1CCCCO[C@@H](CN(C)C(=O)Nc2ccc(F)cc2)[C@H](C)CN([C@@H](C)CO)C(=O)c2cc(NC(=O)Nc3ccc4c(c3)OCO4)ccc2O1	0	nt	nt	-14	nt
Cc1ccc(NC(=O)c2ccccc2NS(=O)(=O)c2ccc(Cl)s2)cc1	-14	-48	60*	19	-74
CCCCNC(=S)NCC(c1ccccc1)c1c[nH]c2ccccc12 (stereo unspecified)	4	10	-9	9	22
CC(C)CC#Cc1ccc2c(c1)O[C@@H](CN(C)S(=O)(=O)c1ccc(F)cc1)[C@@H](C)CN([C@@H](C)CO)S2(=O)=O	19	nt	nt	95*	nt
O=C(O)C1C=CC(C(=O)O)c2ccccc21 (stereo unspecified)	-10	-8	6	93*	11
SMILES	EWS-Fli inh	KKLEB tox	CF NFkB inh	PAX8 reporter	HIF-2a inh
C[C@@H]1CCCCO[C@@H](CN(C)Cc2ccccc2)[C@H](C)CN([C@@H](C)CO)C(=O)c2cc(NC(=O)Nc3ccc(C(F)(F)F)cc3)ccc2O1	-1	nt	nt	106*	nt
O=[N+]([O-])c1c(Nc2ccccn2)cc(Cl)c2nonc12	45	-44	67*	27	96*
COc1ccc(S(=O)(=O)N(C)C[C@H]2OCCCC[C@@H](C)Oc3ccc(NC(=O)C4CCCCC4)cc3C(=O)N([C@@H](C)CO)C[C@H]2C)cc1	-7	nt	nt	-6	nt
CC(C)Cn1c([N+](=O)[O-])nc2c1c(=O)[nH]c(=O)n2C	20	2	49	78*	9
COc1cc(C=C2CCCC(=Cc3ccc(OCC4CO4)c(OC)c3)C2=O)ccc1OCC1CO1 (stereo unspecified)	68*	-45	86*	30	13
COc1ccc(Nc2ccnc3ccccc23)cc1	nt	-5	34	nt	-35
Cc1nc(S(=O)(=O)N[C@@H]2CCCN(Cc3cccc(OCCO)c3)C2)cn1C	0	nt	nt	-8	nt
COc1ccc2c3c([nH]c2c1)[C@H](CO)N(C)CC31CN(S(=O)(=O)c2cn(C)cn2)C1	2	nt	nt	nt	nt
CN(Cc1ccccc1)c1cc2c(c3c1ccn3C)C1CCC2O1 (stereo unspecified)	2	0	7	32	-5
C[C@H]1CCCCO[C@H](CN(C)Cc2ccc(Cl)c(Cl)c2)[C@@H](C)CN([C@@H](C)CO)C(=O)c2cc(NC(=O)Nc3ccc(C(F)(F)F)cc3)ccc2O1	7	nt	nt	78*	nt
COc1ccc(-c2cc(NC=O)c3ncc(-c4cccc(C(C)=O)c4)n3c2)cc1	8	-2	-1	24	-33
C[C@H]1CCCCO[C@H](CN(C)Cc2ccc(C(F)(F)F)cc2)[C@@H](C)CN([C@@H](C)CO)C(=O)c2cc(NS(=O)(=O)c3ccc(F)cc3)ccc2O1	14	nt	nt	89*	nt
C#CCN(C[C@H]1[C@H](OC(=O)NCC2CCCCC2)[C@H](OC(=O)NCC2CCCCC2)C[C@@H](C(=O)OC)[C@H]1C(=O)OC)S(=O)(=O)c1ccc(C)cc1	-5	-1	-2	-12	-5
N=c1oc2ccccc2cc1C(=O)Nc1ccc(F)cc1	26	-28	12	-192	-215
CC(=O)Nc1cccc(C(=O)/C=C/c2ccc(N(C)C)cc2)c1	-55	-18	3	-97	-217
CCOC(=O)Nc1nc2ccc(Cn3cccc3)cc2[nH]1	51*	-4	38	nt	-106
C[C@@H]1CCCCO[C@H](CN(C)C(=O)Cc2ccccc2)[C@H](C)CN([C@H](C)CO)C(=O)c2cc(NC(=O)CCC(F)(F)F)ccc2O1	4	nt	nt	0	nt
COc1ccc2c3c([nH]c2c1)[C@H](CO)N(C(=O)Nc1ccc(F)cc1)CC31CCN(S(=O)(=O)c2cn(C)cn2)CC1	3	nt	nt	13	nt
O=C(NC(=S)Nc1ncccn1)c1ccccc1Cl	-28	1	11	70*	-162
